# High-throughput results from PubChem BioAssay.
# PAD4 FP inh: inhibitors of human PAD4. recombinant PAD4, RCA probe fluorescence polarization. Q9UM07. AID 485272. inhibition, % at 6.36 µM. actives 0.41% (n = 330,000);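 active = percent inhibition above a cutoff equal to the mean of all tested compounds plus 3 SD, cut at about 15% in these data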
# LYPLA1 counter: counter-screen for PME1 inhibitors: inhibitors of human LYPLA1. O75608. recombinant LYPLA1, FP-Rh probe fluorescence polarization. inhibition, % at 5.9 µM. actives 0.16% (n = 320,000). AID 2174;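 active = inhibition above the mean of all tested compounds plus 3 SD, set per campaign, cut at about 14% in these data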;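 also: inhibitors block serine hydrolase probe labeling of LYPLA1 so polarization falls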
# Target sequence (O75608 whole entry, looked up): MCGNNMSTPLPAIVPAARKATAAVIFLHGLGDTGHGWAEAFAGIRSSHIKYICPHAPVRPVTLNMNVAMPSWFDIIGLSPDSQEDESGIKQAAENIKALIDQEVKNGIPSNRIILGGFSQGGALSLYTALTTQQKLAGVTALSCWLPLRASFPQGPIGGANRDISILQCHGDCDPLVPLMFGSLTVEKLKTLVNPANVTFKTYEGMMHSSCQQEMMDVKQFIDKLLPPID
# PME-1 primary: PME-1 (human) inhibition | Q9Y570 | inhibition, % at 5.9 µM | AID 2130 | recombinant PME-1, FP-Rh probe fluorescence polarization | actives 0.53% (n = 320,000);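 active = inhibition above the campaign mean of all compounds plus 3 SD, cut at about 26% in these data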;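 also: competitive labeling of PME-1 active site by serine hydrolase directed probe; inhibitors block probe labeling so polarization falls and inhibition rises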
# GSTO1 counter: blocks human GSTO1 in RBBP9 counter-screen | recombinant GSTO1, activity-based probe fluorescence polarization | actives 1.1% (n = 300,000) | AID 1974 | inhibition, % at 5.96 µM | P78417;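 active = inhibition above the campaign mean inhibition plus 3 SD, cut at about 35% in these data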
# Target sequence (P78417 whole entry, looked up): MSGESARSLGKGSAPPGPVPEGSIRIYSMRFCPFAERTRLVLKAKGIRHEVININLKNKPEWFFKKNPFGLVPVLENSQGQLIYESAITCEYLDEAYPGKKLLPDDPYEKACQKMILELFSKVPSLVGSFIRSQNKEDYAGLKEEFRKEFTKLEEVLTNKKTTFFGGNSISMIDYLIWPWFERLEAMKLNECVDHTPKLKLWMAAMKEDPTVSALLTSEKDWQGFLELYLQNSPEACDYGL
# Fam108B counter: counter-screen for RBBP9 inhibitors: inhibitors of mouse Fam108B. recombinant Fam108B, FP-Rh probe fluorescence polarization. actives 0.33% (n = 300,000). inhibition, % at 9.51 µM;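 active = inhibition above the screen mean inhibition plus 3 SD, computed separately per campaign, cut at about 18% in these data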;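 also: inhibitors lower polarization as less probe binds the enzyme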
# LYPLA2 inh: blocks human lysophospholipase 2, a PME1 counter-screen; actives 0.38% (n = 320,000); O95372; recombinant LYPLA2, FP-Rh probe fluorescence polarization; inhibition, % at 5.9 µM;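 active = inhibition above the screen-wide mean plus 3 SD, limit set per campaign, cut at about 26% in these data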
# Target sequence (O95372 whole entry, looked up): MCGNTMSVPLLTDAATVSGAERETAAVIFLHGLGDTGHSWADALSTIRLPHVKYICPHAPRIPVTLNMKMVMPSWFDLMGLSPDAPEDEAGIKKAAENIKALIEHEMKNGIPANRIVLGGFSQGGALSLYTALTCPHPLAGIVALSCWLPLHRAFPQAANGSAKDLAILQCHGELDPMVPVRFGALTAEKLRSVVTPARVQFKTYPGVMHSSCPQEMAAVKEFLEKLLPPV
# GSTO1 confirm: confirmation of human GSTO1 inhibitors. recombinant GSTO1, probe fluorescence polarization. inhibition, % at 5.96 µM. AID 2176. actives 54% (n = 2,400). shares compounds with GSTO1 counter;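 active = inhibition above the primary screen's cutoff, its mean inhibition plus 3 SD, cut at about 35% in these data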;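 also: loss of polarization as inhibitors block binding of rhodamine sulfonate ester activity probe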
# LYPLA1 conf: counter-screen for PME1 inhibitors: confirmation of human LYPLA1 inhibitors | shares compounds with LYPLA1 counter | actives 69% (n = 480) | inhibition, % at 5.9 µM | AID 2233 | recombinant LYPLA1, FP-Rh probe fluorescence polarization;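 active = mean inhibition across replicates above the hit cutoff set in the primary screen, cut at about 15% in these data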;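 also: loss of FP-Rh probe labeling of LYPLA1 seen as lower polarization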
# LYPLA2 confirm: counter-screen for PME1 inhibitors: confirmation of human LYPLA2 inhibitors. actives 72% (n = 1,100). inhibition, % at 5.9 µM. shares compounds with LYPLA2 inh. recombinant LYPLA2, FP-Rh probe fluorescence polarization;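 active = mean inhibition across replicates above the hit cutoff set in the primary screen, cut at about 26% in these data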;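 also: blocked labeling of the enzyme by serine hydrolase FP-Rh probe lowers polarization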
# PAD4 confirm: PAD4 (human) inhibition, confirmed; shares compounds with PAD4 FP inh; recombinant PAD4, RCA probe fluorescence polarization; inhibition, % at 6.36 µM; actives 28% (n = 1,200);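 active = mean inhibition across replicates above the hit cutoff set by the earlier primary screen, cut at about 15% in these data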;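 also: inhibitors block active-site labeling by the probe so polarization falls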
# A number is an active result; 0 = inactive; - = not tested or not shown. In the library only some 1.8% were active in any assay of this set; here they are far more common.
SMILES,PAD4 FP inh,LYPLA1 counter,PME-1 primary,GSTO1 counter,Fam108B counter,LYPLA2 inh,GSTO1 confirm,LYPLA1 conf,PAD4 confirm,others
COc1ccc(N2CCN(C(=O)COc3ccc4c(C)cc(=O)oc4c3C)CC2)cc1,0,0,0,0,0,0,-,-,-,
Cc1ccc(S(=O)(=O)c2nnn3c2nc(N2CCN(c4ccccn4)CC2)c2ccccc23)cc1C,0,0,0,0,0,0,-,-,-,
O=C1[C@@H]2Cc3c([nH]c4ccccc34)CN2C(=O)CN1CCCO,0,0,0,0,0,0,-,-,-,
COc1cc(C(C[N+](=O)[O-])c2c(C)cc3ccccn23)ccc1O (centres undefined),60.0,0,0,39.5,0,0,0,-,0,
CC(=O)c1ccc(N2CCN(C(=O)c3ccc(C(=O)c4ccccc4)cc3)CC2)cc1,0,21,0,-,-,55,-,36,-,LYPLA2 confirm=65
COc1cc(/C=C2\C(=O)N(c3ccc(NC(C)=O)cc3)N=C2c2ccccc2)ccc1O,62.4,0,0,75.9,0,0,0,-,0,
COC(=O)CCC(=O)OC1(C)C(=O)C=C2C=C(C3CC3)N(c3ccc(CO)cc3)C=C2C1=O (centres undefined),0,0,0,0,0,0,-,-,-,
O=C1c2ccccc2C(=O)c2c1cccc2N1CCCC1,27.8,0,0,56.4,0,0,0,-,0,
Oc1ccccc1N=N/C(=N/Nc1ccccc1O)c1ccccc1,0,0,0,0,0,0,-,-,-,
CCNc1ccc(Br)cc(C(=O)/C=C/c2ccc(Cl)cc2)c1=O,0,0,0,0,0,0,-,-,-,
COc1ccc(N2CCN(C(=O)CCCCCn3c(=O)[nH]c4ccsc4c3=O)CC2)cc1,0,19,0,0,0,27,-,46,-,LYPLA2 confirm=29
CCCC(=Nc1ccc(N)cc1)C1=C(O)C(C(=O)OC)C(C)(C)CC1=O (centres undefined),67.4,14.6,34.2,88.2,0,27.5,0,0,0,LYPLA2 confirm=0
CC(=O)N1CCC2(CC1)C/C(=N\NC(=S)Nc1ccc(C)cc1)c1cc(O)ccc1O2,0,22,0,0,0,50,-,31,-,LYPLA2 confirm=54
COc1ccccc1/C=C/C=N/N1CCN(Cc2ccc(Cl)cc2)CC1,0,19,0,0,0,0,-,26,-,
CN(C)c1ccc(N/C=C/C(=O)c2ccco2)cc1,23.4,0,0,60.9,0,0,0,-,0,
COCCNc1c(-c2cc3ccc(C)c(C)c3[nH]c2=O)nc2ccccn12,0,0,0,0,0,0,-,-,-,
O=C1NN(c2ccccc2)C(=O)/C1=C/c1ccc(-c2ccc(C(=O)O)cc2)o1,0,0,0,0,0,0,-,-,-,
O=C(COC(=O)C1CC2C=CC1C2)Nc1cccc(S(=O)(=O)N2CCCCCC2)c1 (centres undefined),0,37,0,0,0,0,-,46,-,
N#Cc1ccccc1OCCCN1CCC(Cc2ccccc2)CC1,0,59.0,0,0,0,0,-,55.9,-,
C#CCOc1ccc(/C=C2/C(=O)N(c3cccc(C(=O)O)c3)N=C2C)cc1OC,39.3,0,0,70.5,0,0,0,-,0,
CCCCn1c(N)c(N(CCOC)C(=O)CSc2ccccc2C)c(=O)[nH]c1=O,0,0,0,0,0,0,-,-,-,
O=C(Nc1cc(S(=O)(=O)N2CCOCC2)ccc1OCC(F)(F)F)C1=COCCO1,0,0,0,0,0,0,-,-,-,
Fc1ccccc1OCC1CCCN(Cc2nc(CC3CC3)no2)C1 (centres undefined),0,0,0,0,0,0,-,-,-,
C/C(=C\c1ccccc1)CN1CCN(c2cccc(Cl)c2)CC1,0,25,0,0,0,37,-,42,-,LYPLA2 confirm=44
COc1ccccc1/C=C1/C(=O)N(c2ccccc2)N=C1C,47.8,0,0,45.8,0,0,0,-,0,
SMILES,PAD4 FP inh,LYPLA1 counter,PME-1 primary,GSTO1 counter,Fam108B counter,LYPLA2 inh,GSTO1 confirm,LYPLA1 conf,PAD4 confirm,others
CCc1ccc(-c2cn(C3CCCCC3)c(=S)[nH]2)cc1,0,0,0,0,0,0,-,-,-,
Cc1ccc(C(=O)ON=C2CCN(c3ccc([N+](=O)[O-])cc3)CC2)cc1,0,23,0,0,0,55,-,28,-,LYPLA2 confirm=47
CC1=NN(c2ccc(C)cc2)C(=O)/C1=C\c1ccc(Br)s1,21.2,0,0,39.7,0,0,0,-,40.5,
Cc1ccc(CN(C)C(=O)CN2C(=O)NC3(CCCc4ccccc43)C2=O)c(C)c1 (centres undefined),0,0,0,-,-,0,-,-,-,
C(=Nc1cccc2c(N=Cc3ccco3)cccc12)c1ccco1,62.4,0,0,39.6,0,0,0,-,0,
N#Cc1c(NC(=O)CSc2nc(N)cc(=O)[nH]2)sc2c1CCCCCC2,0,0,0,0,0,0,-,-,-,
COc1ccc(-c2oc3ccccc3c2C#Cc2cncn2C)cc1,0,0,0,-,-,0,-,-,-,
COc1cc(OC)c(-c2c3cc(O)c(=O)cc-3oc3cc(O)c(O)cc23)cc1OC,0,0,0,0,0,0,-,-,-,
CC(C)CCn1c(N)c(S(=O)(=O)c2cccs2)c2nc3ccccc3nc21,63.0,0,0,57.2,0,0,0,-,0,
CCN(CC)S(=O)(=O)c1cccc(-c2nnc(SCc3nc4ccccc4s3)o2)c1,0,14.5,0,0,0,0,-,21.3,-,
CC1=NN(c2ccccc2)C(=O)/C1=C\c1cn(CCC#N)nc1-c1ccc(Cl)cc1,18.9,0,0,53.2,0,0,0,-,0,
Cc1oc2cc(O)ccc2c(=O)c1Oc1ccc(F)cc1,0,0,0,0,0,0,-,-,-,
O=C(OCn1ncc(Cl)c(Cl)c1=O)c1ccccc1Cl,27.7,0,0,48.0,0,0,0,-,28.8,
O=C(NCC(=O)N1CCN(C/C=C/c2ccccc2)CC1)c1ccc(Br)cc1,0,-,-,-,-,-,-,-,-,
COc1ccc2c(c1)C(=O)[C@H](O)[C@@H](c1ccc(OC)c(Br)c1)O2,0,44,0,0,0,93,-,41,-,LYPLA2 confirm=93
Cc1ccc2nc(-c3ccc(NC(=O)CSCC(=O)O)cc3)sc2c1,0,0,0,0,0,0,-,-,-,
O=C(c1ccc2n[nH]nc2c1)N1CCN(c2ccc(C(F)(F)F)cn2)CC1,0,67,0,-,-,62,-,58,-,LYPLA2 confirm=70
COC(=O)c1sc2ncn(CC(=O)N(C)C3CCCCC3)c(=O)c2c1C,0,0,0,0,0,0,-,-,-,
CCC(=O)OC1(C)C(=O)C=C2C=C(CCCCNC(=O)OC(C)(C)C)OC=C2C1=O (centres undefined),0,0,0,0,0,0,-,-,-,
COc1cc(NC(=O)CCCNC(=O)Cn2cnc3sc4c(c3c2=O)CCCC4)cc(OC)c1OC,0,0,0,0,0,0,-,-,-,
COc1ccc(C(C(=O)NC2CCCCC2)N(Cc2ccco2)C(=O)c2ccccn2)c(OC)c1 (centres undefined),0,0,0,0,0,0,-,-,-,
